High-throughput results (PubChem BioAssay)
Pf Dd2 inh: P. falciparum Dd2 growth inhibition; SYBR Green, 72 h; active compounds read low; activity change, % at 10 µM; 94,000 tested, 2.3% active; AID 1159554; in the data active = activity change below about -80%; inconclusive = no clear call, values can overlap the other calls
T cruzi growth-1: blocks T. cruzi growth in NIH3T3 culture | T. cruzi beta-gal in NIH3T3, GalScreen luminescence, 90 h | inhibition, % at 8.34 µM | 77,000 tested, 5.9% active;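 active = mean inhibition above about 93%, with at least 55% of replicates each passing it, limit read from the data, passing the limit was not always enough; inconclusive = only one of those two conditions holds; inactive = neither condition holds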
C diff HTS: blocks growth of Clostridium difficile; AID 1259249; 86,000 tested, 0.25% active; growth activity, negative = inhibition, % at 16 µg/mL (by protocol); Clostridium difficile clinical isolate growth, OD600, 24 h; active compounds read low;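 active = mean growth activity at or below -80% and every replicate also at or below -80%; inconclusive = mean at or below -80% but some replicate above -80%; inactive = mean growth activity above -80%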;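 also: 0% = DMSO wells and -100% = levofloxacin 16 µg/mL wells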
T cruzi growth-2: inhibitors of T. cruzi proliferation; shares compounds with T cruzi growth-1; T. cruzi beta-gal in NIH3T3, GalScreen luminescence, 90 h; inhibition, % at 8.35 µM; 5,600 tested, 72% active;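 active = mean replicate inhibition above about 95% and at least 55% of replicates individually reaching it, limit read from the data; inconclusive = only one of the two criteria is met; inactive = neither criterion is met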
T cruzi growth-3: Trypanosoma cruzi proliferation inhibition. inhibition, % at 2.09 µM. 5,600 tested, 21% active. shares compounds with T cruzi growth-1. T. cruzi beta-gal in NIH3T3, GalScreen luminescence, 90 h;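 active = mean inhibition above about 95%, with at least 55% of replicates also reaching it, limit read from the data; inconclusive = meets just one of the two conditions; inactive = meets neither condition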;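 also: plate controls were neutral control median for no effect and positive control median for full effect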
3T3 cytotox: NIH/3T3 (mouse) viability loss; shares compounds with T cruzi growth-1; NIH/3T3 viability, CellTiter-Glo ATP luminescence, 90 h; cytotoxicity (signal decrease), % at 8.35 µM; 5,600 tested, 14% active; AID 651742;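 active = mean signal decrease across replicates above about 35% based on untreated-well scatter, with enough replicates individually passing, limit read from the data; inconclusive = no rule stated though some were filed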;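 also: 0% = median of neutral control wells and 100% = median of positive control wells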
3T3 cytotox 2: cytotoxicity in mouse NIH/3T3 fibroblasts | AID 651744 | inhibition, % at 24.9 µM | NIH/3T3 viability, CellTiter-Glo ATP luminescence, 90 h | 5,600 tested, 56% active | shares compounds with T cruzi growth-1;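 active = mean loss of cell viability signal at or above a set limit, and enough replicates individually reaching it; inconclusive = meets only the mean limit or only the replicate share; inactive = meets neither condition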;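 also: 0% = median of neutral control wells and 100% = median of positive control wells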
Active calls of the source: *. This is a sample that favours compounds with a hit; in the whole collection about 6.8% have one here.

Screening O=C(c1ccccn1)N1CC[C@@H]2[C@@H](CO)Nc3ccc(C#Cc4cccnc4)cc3[C@@H]21 returned Pf Dd2 inh 18, T cruzi growth-1 31 and C diff HTS -10.
`C/C=C/c1ccc([C@H]2[C@@H](CO)N(c3ncc(CC)s3)[C@H]2C#N)cc1` gave Pf Dd2 inh 48, T cruzi growth-1 98*, C diff HTS 2, T cruzi growth-2 33, T cruzi growth-3 8, 3T3 cytotox -9 and 3T3 cytotox 2 23.
For Cc1ccccc1-c1ccc([C@H]2[C@@H](CO)N3CCCCN(C(=O)c4cccnc4)C[C@@H]23)cc1 the results were Pf Dd2 inh 48, T cruzi growth-1 103*, C diff HTS -13, T cruzi growth-2 99*, T cruzi growth-3 102*, 3T3 cytotox 38* and 3T3 cytotox 2 49*.
Screening CCCN(C)C[C@H]1Oc2cc(C#Cc3ccncc3)ccc2S(=O)(=O)N([C@@H](C)CO)C[C@H]1C returned Pf Dd2 inh -74 and C diff HTS 2.
COc1ccc2c3c(n(C)c2c1)[C@@H](CO)N(CC1CC1)CC31CCN(Cc2ccc(F)cc2)CC1 was read as Pf Dd2 inh -77 and C diff HTS 8.
For C[C@@H]1CN([C@H](C)CO)C(=O)c2cc(NC(=O)Cc3ccccc3)ccc2O[C@H]1CN(C)CC1CC1 the results were Pf Dd2 inh -7 and C diff HTS 4.
C[C@@H]1CCCCO[C@@H](CN(C)S(=O)(=O)c2ccc(F)cc2)[C@@H](C)CN([C@@H](C)CO)C(=O)c2cc(NS(=O)(=O)c3ccc(F)cc3)ccc2O1 was read as Pf Dd2 inh -70, T cruzi growth-1 72 and C diff HTS 1.
For C[C@H](CO)N1C[C@H](C)[C@H](CN(C)C(=O)Nc2ccc(C(F)(F)F)cc2)Oc2ncc(Br)cc2C1=O the results were Pf Dd2 inh 18, T cruzi growth-1 26 and C diff HTS 1.
For C/C=C/c1cnc2c(c1)C(=O)N([C@@H](C)CO)C[C@H](C)[C@@H](CN(C)C(=O)Nc1ccccc1F)O2 the results were Pf Dd2 inh -12, T cruzi growth-1 0 and C diff HTS 1.
C[C@@H]1CN([C@H](C)CO)C(=O)c2cc(NS(=O)(=O)c3ccccc3)ccc2O[C@@H](C)CCCCO[C@H]1CN(C)C(=O)Nc1ccccc1 was read as Pf Dd2 inh -66.
For N#Cc1cccc(-c2ccc3c(c2)[C@H]2[C@H](CCN2C(=O)c2ccncc2)[C@H](CO)N3)c1 the results were Pf Dd2 inh -80*, T cruzi growth-1 118*, C diff HTS -10, T cruzi growth-2 81, T cruzi growth-3 3, 3T3 cytotox 15 and 3T3 cytotox 2 18.
For C[C@@H]1CN([C@@H](C)CO)C(=O)c2cc(NC(=O)c3ccncc3)ccc2O[C@@H]1CN(C)C(=O)Nc1ccc2c(c1)OCO2 the results were Pf Dd2 inh 9 and T cruzi growth-1 9.
For C[C@H](CO)N1C[C@H](C)[C@@H](CN(C)Cc2ccc(C(F)(F)F)cc2)Oc2ccc(N(C)C)cc2CC1=O the results were Pf Dd2 inh -17, T cruzi growth-1 133*, C diff HTS 8, T cruzi growth-2 108*, T cruzi growth-3 97*, 3T3 cytotox 4 and 3T3 cytotox 2 72*.
`C[C@@H]1CN([C@@H](C)CO)C(=O)Cc2cc(NS(=O)(=O)c3ccccc3)ccc2O[C@H]1CN(C)CC1CC1` gave Pf Dd2 inh -17, T cruzi growth-1 29 and C diff HTS -4.
C[C@H]1CN([C@@H](C)CO)C(=O)c2cccc(NC(=O)c3cnccn3)c2O[C@@H]1CN(C)Cc1ccc(C(=O)Nc2ccccc2N)cc1 was read as Pf Dd2 inh -94*, T cruzi growth-1 102*, C diff HTS -6, T cruzi growth-2 111*, T cruzi growth-3 63, 3T3 cytotox 31 and 3T3 cytotox 2 inconclusive.
For C[C@@H]1CN([C@@H](C)CO)C(=O)Cc2cc(N(C)C)ccc2O[C@H]1CN(C)Cc1ccc(C(=O)Nc2ccccc2N)cc1 the results were Pf Dd2 inh -59, T cruzi growth-1 96*, C diff HTS 1, T cruzi growth-2 106*, T cruzi growth-3 inconclusive, 3T3 cytotox 41* and 3T3 cytotox 2 82*.
For Cc1ccc(S(=O)(=O)N(C)C[C@@H]2OCCCC[C@H](C)Oc3ccc(N(C)C)cc3C(=O)N([C@@H](C)CO)C[C@H]2C)cc1 the results were Pf Dd2 inh -79, T cruzi growth-1 inconclusive, C diff HTS 0, T cruzi growth-2 77, T cruzi growth-3 30, 3T3 cytotox -13 and 3T3 cytotox 2 -20.
`CN(C)CC(=O)N1CCCCN2[C@H](CO)[C@@H](c3ccc(-c4cccnc4)cc3)[C@H]2C1` gave Pf Dd2 inh -66, T cruzi growth-1 57 and C diff HTS 6.
CCS(=O)(=O)N1CCCCN2[C@H](CO)[C@@H](c3ccc(-c4ccc(C#N)cc4)cc3)[C@H]2C1 was read as Pf Dd2 inh -6, T cruzi growth-1 19 and C diff HTS 4.
CCS(=O)(=O)N1CC2(CN(Cc3cccnc3)[C@H](CO)c3c2c2ccc(OC)cc2n3C)C1 was read as Pf Dd2 inh 18.
Cc1noc(C)c1NC(=O)Nc1ccc2c(c1)C(=O)N([C@@H](C)CO)C[C@H](C)[C@H](CN(C)S(=O)(=O)c1cn(C)cn1)O2 was read as Pf Dd2 inh 16, T cruzi growth-1 49 and C diff HTS -6.
Screening C[C@H](CO)N1C[C@H](C)[C@H](CN(C)C(=O)C2CCCCC2)Oc2cc(-c3ccc(F)cc3)ccc2S1(=O)=O returned Pf Dd2 inh -30, T cruzi growth-1 119*, C diff HTS -5, T cruzi growth-2 110*, T cruzi growth-3 71, 3T3 cytotox inconclusive and 3T3 cytotox 2 100*.
CCCNC(=O)N1C[C@H](O)COC[C@H]2O[C@H](CC(=O)N[C@H]3CCN(Cc4ccccc4)C3)CC[C@@H]21 was read as T cruzi growth-1 -67 and C diff HTS 0.
